a7 integrin act: activates integrin-mediated alleviation for muscular dystrophy; alpha7betagal myoblasts, beta-gal FDG fluorescence, 48 h; Potency, µM (top dose mostly 38.3 µM), without a hit: at the top dose activation, most hits filed as activators; 0.064% of 350,000 active; active = well fitted activation curve with a large enough effect; inconclusive = small, poorly fitted or top-dose-only effect; inactive = no such curve, though single readings can be large or run the other way;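 also: potency is read from the fitted curve at half-maximal effect; 100% = response of the positive control SU9516; nearly all actives have a fitted effect of over 60% in size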
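Alpha7betagal+/- myoblasts (passage 13) were plated 16-24 hr, then exposed to compounds (1:260 dilution of DMSO stock) for 48 hours at 37C. After MPER lysis, β-galactosidase reporter activity was read as FDG fluorescence (ex 480/em 540) after 30 minutes.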
DRD3 antagonist: antagonists of human D3 dopamine receptor. max response, negative = inhibition, %. 2.5% of 360,000 active. AID 652054. D3R cells, DiscoveRx beta-arrestin luminescence, antagonist mode; active compounds read low; in the data active = max response below about -50%; inconclusive = no clear call, values can overlap the other calls; also: % is scaled to controls: 0 for no effect and ±100 for the full control effect
Target sequence (P35462 whole entry, looked up): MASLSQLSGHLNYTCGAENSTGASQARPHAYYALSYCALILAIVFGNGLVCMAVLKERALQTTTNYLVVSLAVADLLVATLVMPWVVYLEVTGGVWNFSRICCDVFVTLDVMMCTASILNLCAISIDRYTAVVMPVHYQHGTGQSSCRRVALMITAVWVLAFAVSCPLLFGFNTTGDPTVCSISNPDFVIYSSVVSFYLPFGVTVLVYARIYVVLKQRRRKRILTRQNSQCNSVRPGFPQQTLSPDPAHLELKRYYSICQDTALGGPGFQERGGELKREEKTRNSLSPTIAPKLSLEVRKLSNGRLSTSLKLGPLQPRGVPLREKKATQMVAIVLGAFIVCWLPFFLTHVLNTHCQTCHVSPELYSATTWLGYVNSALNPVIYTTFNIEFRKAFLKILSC
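Cells plated overnight at 1500 cells/well, then exposed to library compounds with dopamine controls for 90 minutes at 37 degrees C. DiscoveRx reagent added for 30–60 minutes at room temperature; luminescence read, quantitative HTS format.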
DRD3 agonist: agonists of human D3 dopamine receptor | AID 652048 | max activation, % | D3R DiscoveRx beta-arrestin cells, luminescence, 90 min | P35462 | 0.58% of 410,000 active; in the data active = max activation above about 30%; also: 0% is about no effect
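Agonist-mode cell screen: cells plated at 1500/well and incubated overnight at 37 °C, then exposed to library compounds for 90 min at 37 °C. Detection reagent was added for 30–60 min at room temperature, and luminescence was read.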
Numbers without * were called inactive; [ ] = dose if it differs, or a comment. Only some compounds are listed: those with a hit (about 2.9% of all), similar ones and a draw of the others.

How did CCC(C)NCCCCOc1ccc(C)cc1[N+](=O)[O-] (centres undefined) do in these assays?
a7 integrin act: -39%[7.66 µM]; DRD3 antagonist: -93*; DRD3 agonist: -30

How did COc1cccc(OC)c1C(=O)N1CCN(Cc2c[nH]c3ccccc23)CC1 do in these assays?
a7 integrin act: -12%; DRD3 antagonist: 5; DRD3 agonist: 3

How did COC(=O)C1CC(O)CN1S(=O)(=O)c1ccc2ccccc2c1 (centres undefined) do in these assays?
a7 integrin act: inconclusive; DRD3 antagonist: -4; DRD3 agonist: -8

Results for Cc1ccc(C(=O)NCC(=O)OCN2C(=O)c3ccccc3C2=O)cc1C ?
a7 integrin act: 0%; DRD3 antagonist: 26; DRD3 agonist: 2

Results for S=c1[nH]nc(Cn2nnc3ccccc32)n1-c1ccc(Cl)cc1 ?
a7 integrin act: 0%; DRD3 antagonist: 14; DRD3 agonist: 2

What do the screens show for `O=C(COC(=O)c1cncc(Br)c1)Nc1ccc(N2CCCCC2)cc1`?
a7 integrin act: inconclusive; DRD3 antagonist: 18; DRD3 agonist: 3

Results for Cc1cc(C)cc(OCC(O)CN2CCC(CN3C(=O)c4cccc5cccc(c45)C3=O)CC2)c1 (centres undefined) ?
a7 integrin act: -54%; DRD3 antagonist: -68*; DRD3 agonist: -15

Results for OCCn1c(-c2ccc3c(c2)OCO3)csc1=Nc1ccccc1 ?
a7 integrin act: 0%; DRD3 antagonist: -70*; DRD3 agonist: 12

Results for Cc1cc(=O)oc2cc(OCC(=O)Nc3ccc(CN4CCOCC4)cc3)ccc12 ?
a7 integrin act: -42%; DRD3 antagonist: 3; DRD3 agonist: 3

What do the screens show for `CC(C)[C@H](NC(=O)N1c2ccccc2NC(=O)[C@@H]1C(C)C)C(=O)N[C@@H](C(=O)O)c1ccccc1`?
a7 integrin act: -4%; DRD3 antagonist: 10; DRD3 agonist: 1

How did c1ccc(CN2CCN(c3ncccn3)CC2)cc1 do in these assays?
a7 integrin act: 14%; DRD3 antagonist: -25; DRD3 agonist: 24

Results for CCCCn1c(O)c2n(c1=O)Cc1ccccc1N=C2c1ccc(OC)cc1 ?
DRD3 antagonist: 16; DRD3 agonist: 8

Results for O=C(Nc1ccccc1OCc1cc(=O)n2ccccc2n1)c1ccccc1F ?
DRD3 agonist: 6

What do the screens show for `Oc1ccc(C[C@H]2CNCCN2CCCCC2CCCCC2)cc1`?
a7 integrin act: 0%; DRD3 antagonist: -21; DRD3 agonist: -9

Results for COc1cc(C(=O)NNC(=O)c2cccn2C)cc(OC)c1OC ?
a7 integrin act: -15%; DRD3 antagonist: 14; DRD3 agonist: 17

Results for CN(C)CCCC(=O)c1ccc2c(c1)OCO2 ?
a7 integrin act: 28%; DRD3 antagonist: 0; DRD3 agonist: -17

Results for CCOc1ccc(C(=O)Nc2c(C(=O)c3ccc(OC)cc3)oc3ccccc23)cc1 ?
DRD3 agonist: -1

Results for CC(=O)NS(=O)(=O)c1ccc(NC(=S)NC(=O)c2ccco2)cc1 ?
a7 integrin act: -3%; DRD3 antagonist: -110*; DRD3 agonist: -8

What do the screens show for `O=C(O)c1ccc2c(c1Nc1ccccc1)C(=O)c1ccccc1C2=O`?
a7 integrin act: 0%; DRD3 antagonist: -56*; DRD3 agonist: -14

What do the screens show for `COc1ccc([N+](=O)[O-])cc1NC(=S)NC(NC(C)=O)C(Cl)(Cl)Cl` (centres undefined)?
a7 integrin act: -12%; DRD3 antagonist: 0; DRD3 agonist: -26

What do the screens show for `CCc1ccc(CNC(=O)c2cccc(-n3cnc4cccnc43)c2C)cc1`?
DRD3 agonist: 10

How did CC(C)c1ccc(NC(=O)C2CCCN(S(=O)(=O)c3cccc4nsnc34)C2)cc1 (centres undefined) do in these assays?
DRD3 agonist: 2

What do the screens show for `CC12COC3(C(=O)N4CCN(c5ccccn5)CC4)CC1CCC32C` (centres undefined)?
a7 integrin act: 10%; DRD3 antagonist: 9; DRD3 agonist: -4

What do the screens show for `CCCCC(O)CN1CCC(c2ccccc2)CC1` (centres undefined)?
a7 integrin act: 19%; DRD3 antagonist: -57*; DRD3 agonist: 2

Results for Cc1cc(NC(=O)CCN2CCCCC2)ccc1Br ?
a7 integrin act: -50%; DRD3 antagonist: -22; DRD3 agonist: -18

How did Cc1ccccc1C(=O)N1CCN(c2ccc(NC(=O)c3cccnc3Cl)cc2)CC1 do in these assays?
a7 integrin act: 28%; DRD3 antagonist: 0; DRD3 agonist: 0

How did O=C(Cc1ccc(NC(=O)N2CCSc3ncccc32)cc1)NCc1cccc(Cl)c1 do in these assays?
DRD3 agonist: 4

Results for N#CCSc1nc(-c2ccccc2)nc2ccccc12 ?
a7 integrin act: -13%; DRD3 antagonist: 41; DRD3 agonist: 4

How did Cc1noc(C)c1CSc1nc2ccccc2nc1NS(=O)(=O)c1ccc(Cl)cc1 do in these assays?
a7 integrin act: 23%; DRD3 antagonist: -51*; DRD3 agonist: 0

Results for COc1ccccc1C1CCN(Cc2ccc3ccccc3c2)CC1 ?
a7 integrin act: -20%; DRD3 antagonist: -62*; DRD3 agonist: -34

Results for O=C(C[n+]1cccc(CNC(=O)c2ccc(OC(F)F)cc2)c1)Nc1cccc(C(F)(F)F)c1 ?
a7 integrin act: 11%; DRD3 antagonist: -51*; DRD3 agonist: -3

Results for Cc1cccc(C)c1NC(=O)CNC(=O)C(C)N(C)CC(=O)Nc1ccc(F)cc1 (centres undefined) ?
a7 integrin act: 16%; DRD3 antagonist: 9; DRD3 agonist: -4

What do the screens show for `O=C(Cn1c(=O)c2cccn2c2ccc(F)cc21)NCCCN1CCN(c2ccccc2F)CC1`?
a7 integrin act: -36%; DRD3 antagonist: -92*; DRD3 agonist: 2

How did COc1ccc(OCc2cc(C(=O)N3CCCN(C(C)=O)CC3)no2)c(Cl)c1 do in these assays?
a7 integrin act: 12%; DRD3 antagonist: 0; DRD3 agonist: 5

What do the screens show for `CCOC(=O)C1=CN(Cc2cccc(F)c2)S(=O)(=O)N(CC)C1c1ccccc1` (centres undefined)?
a7 integrin act: 16%; DRD3 antagonist: -25; DRD3 agonist: 0

What do the screens show for `NC(=O)N/N=C/c1ccc(-c2ccc(S(=O)(=O)Nc3ncccn3)cc2)o1`?
a7 integrin act: 9%; DRD3 antagonist: -14; DRD3 agonist: 0

What do the screens show for `CC1CCCC(NC(=O)CSc2n[nH]c(=O)n2Cc2ccccc2)C1C` (centres undefined)?
a7 integrin act: 23%; DRD3 antagonist: -4; DRD3 agonist: 48*

How did CCSc1nnc(NC(=O)NCC(F)(F)F)s1 do in these assays?
a7 integrin act: 23%; DRD3 antagonist: -83*; DRD3 agonist: -14

What do the screens show for `CCN1C(=NCCc2ccc(Br)cc2)N[C@@H](c2ccccc2)[C@H](C(=O)OC)[C@H]1C`?
a7 integrin act: -43%; DRD3 antagonist: -88*; DRD3 agonist: -50

Results for Cc1oc(-c2ccc(Cl)cc2)cc1C(=O)/C(C#N)=C/Nc1cccc(OC(F)(F)F)c1 ?
a7 integrin act: 9%; DRD3 antagonist: -7; DRD3 agonist: 4

Results for CC1(C)SC(=S)N(/N=C/c2ccc(O)cc2)C1N(O)C(=O)Nc1ccc([N+](=O)[O-])cc1 (centres undefined) ?
a7 integrin act: 7%; DRD3 antagonist: -23; DRD3 agonist: -22

How did CCOC(=O)c1nnc(-c2cccs2)nc1Oc1ccccc1C(=O)OC do in these assays?
a7 integrin act: -18%; DRD3 antagonist: -24; DRD3 agonist: 0

Results for O=C(Nc1ccccc1Cl)C(Cl)C(=O)c1ccccc1 (centres undefined) ?
a7 integrin act: 3%; DRD3 antagonist: -25; DRD3 agonist: -13

What do the screens show for `COC(=O)c1[nH]c2ccccc2c1CN1CCOCC1`?
a7 integrin act: -50%; DRD3 antagonist: 19; DRD3 agonist: -5

How did Cc1cc(/C=C2\SC(=S)NC2=O)c(C)n1-c1cccc(O)c1 do in these assays?
a7 integrin act: inconclusive; DRD3 antagonist: inconclusive; DRD3 agonist: -4

Screening data deposited in PubChem by National Center for Advancing Translational Sciences (NCATS).
